In PubChem BioAssay (EPA / NIEHS) one finds AC50 and outcome data, which are given here for 29 compounds.

Records with an inconclusive call do not appear. A structure can be active in one record and inactive in another. Activity calls are given as the source filed them. How the source made its calls, unless noted: active means hit-call score of the fitted dose curve at least 0.9, where 1 is the maximum; inconclusive means response in the unintended direction; inactive means score below 0.9.

Experiment [1] deals with zebrafish Peroxisome Proliferator-activated Receptor gamma (PPARg), gene 557037. As to the kind of experiment: ATG_zfPPARg_XSP2: Attagene TRANS-FACTORIAL Multi-Species (XSP2) HepG2 Assay for zebrafish Peroxisome Proliferator-activated Receptor gamma (PPARg) (AID 2283833).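 Further: reporter mRNA from a zebrafish PPARg GAL4 chimera measured by RT-PCR and capillary electrophoresis; actives increase reporter signal over DMSO so AC50 reflects activation.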 The essentials: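 Transfect HepG2 with multiplexed GAL4-UAS reporter constructs; dose chemical 24 h; isolate RNA, reverse-transcribe, PCR-amplify, label and digest reporter products; resolve by capillary electrophoresis. Activity taken as increase over DMSO.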

For experiment [2], the system named is turtle Thyroid Hormone Receptor, alpha (TRa), gene 101949057. As to the kind of experiment: ATG_trTRa_XSP2: Attagene TRANS-FACTORIAL Multi-Species (XSP1) HepG2 Assay for turtle Thyroid Hormone Receptor, alpha (TRa) (AID 2283834).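 Further: hits raise reporter mRNA over the DMSO baseline so AC50 marks activators.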 The essentials: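 Readout: reporter mRNA induction, fluorescence after RT-PCR, HpaI digestion and capillary electrophoresis. Transiently transfected HepG2, exogenous NR-Gal4 chimera driving GAL4-UAS reporter, 24 h compound exposure. Activity fitted upward relative to DMSO baseline.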

Experiment [3] deals with frog Thyroid hormone Receptor alpha (TRa), thra-a (gene 397942) (UniProt P15204). As to the kind of experiment: ATG_frTRa_XSP2: Attagene TRANS-FACTORIAL Multi-Species (XSP2) HepG2 Assay for frog Thyroid hormone Receptor alpha (TRa) (AID 2283839).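 On AC50: AC50 reflects induction of frog TRa-driven reporter mRNA above DMSO baseline.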 An outline of the steps:
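Read-out: fluorescent reporter-transcript fragments resolved by capillary electrophoresis after RT-PCR and HpaI cut. Human HepG2 liver cells carry a transfected frog TRα-Gal4 chimera driving a UAS reporter; 24 h exposure, DMSO baseline, positive-direction fit.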

Experiment [4] concerns the target human Thyroid hormone Receptor beta (TRb), THRB (gene 7068) (UniProt P10828). As to the kind of experiment: ATG_hTRb_XSP2: Attagene TRANS-FACTORIAL Multi-Species (XSP2) HepG2 Assay for human Thyroid hormone Receptor beta (TRb) (AID 2283840).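 Further: actives raise reporter mRNA so potency reflects agonist-like gain of signal.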 The essentials:
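Read-out: reporter mRNA induction (RT-PCR, 6-FAM labeling, capillary electrophoresis), gain-of-signal relative to DMSO baseline. Transiently transfected HepG2 TRANS multiplex (NR-Gal4 chimeras, GAL4-UAS reporters), 24 h chemical exposure; medium contained 3 nM 6-alpha-fluorotestosterone plus 1.5 nM norgestrel.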

Experiment [5] is described as follows: CPHEA_Stoker_NIS_Cytotoxicity: Cytotoxicity Assessment for CPHEA's Radioactive Iodide Uptake (RAIU) Assay for Sodium/Iodide Symporter (NIS) Inhibition, Stoker and Laws Labs (AID 2283897).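 On AC50: active means loss of ATP signal versus DMSO meaning cytotoxicity.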 The essentials: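 CellTiter-Glo ATP luminescence gauged viability in HEK293T cells expressing human NIS after 2 h chemical exposure. Concentrations ran 0.001–100 uM in 0.5% DMSO; DMSO served as baseline for the loss-of-signal fit.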

Experiment [6] can be described thus: ATG_M_61_XSP2: Attagene TRANS-FACTORIAL Multi-Species (XSP2) HepG2 Assay for M61 Transcription Factor (Internal Marker) (AID 2283835; active means hit-call score of the fitted dose curve at least 0.9, where 1 is the maximum; inactive means score below 0.9;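 further: reporter mRNA of an internal background marker read by RT-PCR and capillary electrophoresis; active means a rise in signal above the DMSO baseline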). The essentials:
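Signal was mRNA induction detected as fluorescence after RT-PCR and capillary electrophoresis, analysed in the gain direction with DMSO as baseline. HepG2 cells transiently carrying reporter constructs received chemicals for 24 h.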

The target of experiment [7] is zebrafish Thyroid Hormone Receptor beta (TRb), thrb (gene 30607) (UniProt Q9PVE4). As to the kind of experiment: ATG_zfTRb_XSP2: Attagene TRANS-FACTORIAL Multi-Species (XSP1) HepG2 Assay for zebrafish Thyroid Hormone Receptor beta (TRb) (AID 2283836). An outline of the steps:
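Reporter transcripts were measured by RT-PCR with fluorescent primer extension and capillary electrophoresis, 24 h after chemical dosing of transiently transfected HepG2 cells. Activity was scored as upward signal versus DMSO baseline.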

The nature of experiment [8]: ATG_XTT_Cytotoxicity_XSP2: Cytotoxicity Assessment in the Attagene TRANS-FACTORIAL Multi-Species (XSP2) HepG2 Assay (AID 2283837). The essentials:
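XTT-based cell number read-out in human HepG2 liver cells carrying transfected reporter units, measured 24 h after chemical dosing. Activity is signal loss versus DMSO baseline.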

Experiment [9] addresses human Thyroid hormone Receptor alpha (TRa), THRA (gene 7067) (UniProt P10827). As to the kind of experiment: ATG_hTRa_XSP2: Attagene TRANS-FACTORIAL Multi-Species (XSP2) HepG2 Assay for human Thyroid hormone Receptor alpha (TRa) (AID 2283838). The essentials: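 Gain-of-signal in reporter mRNA, relative to DMSO, after 24 h dosing of transfected HepG2; quantitation by RT-PCR fragment analysis on capillary electrophoresis.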

Experiment [10] deals with Sodium/Iodide Symporter (NIS), SLC5A5 (gene 6528). As to the kind of experiment: CPHEA_Stoker_NIS_Inhibition_RAIU: CPHEA's Radioactive Iodide Uptake (RAIU) Assay for Sodium/Iodide Symporter (NIS) Inhibition, Stoker and Laws Labs (AID 2283841). An outline of the steps:
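Iodide uptake read as CPM of intracellular 125I (final 329 pM) after 2 h room-temperature exposure in HEPES-buffered HBSS, pH 7.4. Human NIS-expressing HEK293T cells; six concentrations 0.001–100 uM, 0.5% DMSO, normalised to DMSO wells.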

Chain of human Thyroid hormone Receptor beta (TRb), THRB (gene 7068) (P10828 whole entry, looked up, the tested form may be a part): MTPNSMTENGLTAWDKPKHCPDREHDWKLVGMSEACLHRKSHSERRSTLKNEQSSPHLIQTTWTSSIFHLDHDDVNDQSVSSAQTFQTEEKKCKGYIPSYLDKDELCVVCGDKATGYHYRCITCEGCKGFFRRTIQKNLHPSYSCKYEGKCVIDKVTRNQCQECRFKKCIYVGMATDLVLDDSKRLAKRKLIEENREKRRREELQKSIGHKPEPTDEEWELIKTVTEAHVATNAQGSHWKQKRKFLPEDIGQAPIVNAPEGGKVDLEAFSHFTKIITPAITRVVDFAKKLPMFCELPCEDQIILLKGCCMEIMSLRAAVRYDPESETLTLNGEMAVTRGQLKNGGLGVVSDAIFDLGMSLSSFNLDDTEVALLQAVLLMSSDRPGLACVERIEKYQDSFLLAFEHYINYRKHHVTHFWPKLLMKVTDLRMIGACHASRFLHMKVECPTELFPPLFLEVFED
Chain of frog Thyroid hormone Receptor alpha (TRa), thra-a (gene 397942) (P15204 whole entry, looked up, the tested form may be a part): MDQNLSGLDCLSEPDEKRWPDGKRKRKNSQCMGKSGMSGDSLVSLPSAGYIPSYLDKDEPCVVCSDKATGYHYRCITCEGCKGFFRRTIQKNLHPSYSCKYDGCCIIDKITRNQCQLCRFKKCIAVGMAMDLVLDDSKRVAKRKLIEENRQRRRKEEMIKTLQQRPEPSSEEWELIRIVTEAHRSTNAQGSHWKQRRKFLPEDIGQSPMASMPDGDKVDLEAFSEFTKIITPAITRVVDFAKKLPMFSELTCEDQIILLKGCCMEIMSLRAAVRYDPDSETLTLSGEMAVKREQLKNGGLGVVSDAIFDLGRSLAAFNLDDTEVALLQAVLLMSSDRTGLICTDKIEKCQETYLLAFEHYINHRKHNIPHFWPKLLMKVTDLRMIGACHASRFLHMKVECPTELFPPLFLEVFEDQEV
Chain of human Thyroid hormone Receptor alpha (TRa), THRA (gene 7067) (P10827 whole entry, looked up, the tested form may be a part): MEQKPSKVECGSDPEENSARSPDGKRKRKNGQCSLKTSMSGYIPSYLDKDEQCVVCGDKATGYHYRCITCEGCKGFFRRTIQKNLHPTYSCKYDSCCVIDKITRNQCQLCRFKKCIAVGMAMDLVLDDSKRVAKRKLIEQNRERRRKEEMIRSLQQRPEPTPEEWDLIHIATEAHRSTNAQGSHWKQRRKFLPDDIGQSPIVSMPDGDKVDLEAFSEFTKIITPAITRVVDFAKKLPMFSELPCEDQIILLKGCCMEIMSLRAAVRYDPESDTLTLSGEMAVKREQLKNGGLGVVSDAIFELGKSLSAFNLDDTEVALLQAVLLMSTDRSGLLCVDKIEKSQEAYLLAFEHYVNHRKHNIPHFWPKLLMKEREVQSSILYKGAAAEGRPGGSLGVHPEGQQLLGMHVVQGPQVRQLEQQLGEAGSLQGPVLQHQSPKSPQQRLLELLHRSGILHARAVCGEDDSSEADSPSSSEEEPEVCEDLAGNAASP
Chain of zebrafish Thyroid Hormone Receptor beta (TRb), thrb (gene 30607) (Q9PVE4 whole entry, looked up): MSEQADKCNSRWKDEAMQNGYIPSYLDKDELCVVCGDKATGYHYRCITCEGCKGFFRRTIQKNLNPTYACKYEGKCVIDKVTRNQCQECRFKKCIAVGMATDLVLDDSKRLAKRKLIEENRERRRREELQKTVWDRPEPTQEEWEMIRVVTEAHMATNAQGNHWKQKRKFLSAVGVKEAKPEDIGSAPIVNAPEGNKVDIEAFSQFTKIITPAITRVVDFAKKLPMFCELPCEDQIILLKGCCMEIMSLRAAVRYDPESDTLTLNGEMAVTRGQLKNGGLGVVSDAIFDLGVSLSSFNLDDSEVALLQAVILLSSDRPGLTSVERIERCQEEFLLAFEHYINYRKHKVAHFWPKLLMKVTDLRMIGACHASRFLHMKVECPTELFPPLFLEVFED

As for `CCCCCOC(=O)c1ccccc1C(=O)OCCCCC`, the AC50 (commonly the concentration at which the activity in the assay is half-maximal) in experiment [1] was 174 µM (active). Moreover, the outcome in experiment [2], in [3], in experiment [4] and in experiment [5] was inactive.

Regarding `COP(=S)(OC)SCN1C(=O)c2ccccc2C1=O`, the result in experiment [5] was inactive.

Take `CC(C)(C)C(O)(CCc1ccc(Cl)cc1)Cn1cncn1` (stereo not drawn): the call in experiment [1], in [2], in experiment [6], in experiment [7], in experiment [8] and in [9] was inactive. Also, the compound was called inactive in experiment [4] and in experiment [5].

As to `CCC(C)c1ccc(O)cc1` (stereo not drawn), the compound was classed as inactive in experiment [1], in [2], in experiment [6], in experiment [7], in experiment [8] and in [9]. The compound was called inactive in [3], in experiment [4], in experiment [10] and in experiment [5].

With `c1ccc2c(c1)oc1ccccc12`, the outcome in [10] and in [5] was inactive.

As to `Brc1ccc(Oc2ccccc2)cc1`, the result in experiment [10] and in experiment [5] was inactive.

Regarding `CCCCOC(=O)c1ccccc1C(=O)OCc1ccccc1`, the outcome in experiment [1], in experiment [2], in [6], in experiment [7], in experiment [3] and in [4] was inactive. For the same compound, the result in experiment [10] and in experiment [5] was inactive.

For the compound `c1ccc2c(c1)-c1cccc3cccc-2c13`, the call in experiment [1], in experiment [2], in [6], in [7], in experiment [8] and in experiment [9] was inactive. Further, the result in experiment [3] and in experiment [4] was inactive.

`CC(C)(OOC(C)(C)c1ccccc1)c1ccccc1`: the result in experiment [10] and in [5] was inactive.

In the case of `CCC[CH2][Sn]([Cl])([CH2]CCC)[CH2]CCC`, the compound was called inactive in [1], in [2], in [6], in experiment [7], in experiment [9] and in experiment [3]. Moreover, the AC50 was 0.649 µM (active) in experiment [4], 8.22 µM (active) in [10] and 3.44 µM (active) in experiment [5].

For the compound `CCOC(=O)[C@]1(c2ccccc2)Oc2ccccc2[C@@H]1N`, the outcome in [10] was inactive. In experiment [5], the AC50 was 1.38 µM (active).

Consider `[Cl-].[Cl-].[Hg+2]`, for which the figures for the concentration at half-maximal activity (AC50) in [10] and in [5] were 7.02 µM (active) and 39.4 µM (active), respectively.

Consider `CCNS(=O)(=O)C(F)(F)C(F)(F)C(F)(F)C(F)(F)C(F)(F)C(F)(F)C(F)(F)C(F)(F)F`, for which the outcome in [10] and in experiment [5] was inactive.

On to `CN(C)c1ccc(C(=O)c2ccc(N(C)C)cc2)cc1`, for which the outcome in [10] and in experiment [5] was inactive.

Turning to `CC(C)COC(=O)c1ccccc1C(=O)OCC(C)C`, in experiment [5], the result was inactive.

Take `ClC1=C(Cl)[C@]2(Cl)[C@H]3[C@H]([C@@H]4C=C[C@H]3C4)[C@@]1(Cl)C2(Cl)Cl`: the outcome in [10] and in [5] was inactive.

Turning to `ClC1=C(Cl)C2(Cl)C3C(Cl)C=CC3C1(Cl)C2(Cl)Cl` (stereo not drawn), the outcome in experiment [10] and in [5] was inactive.

Take `Cc1cccc(N)c1N`: the outcome in experiment [10] and in experiment [5] was inactive.

With `O=[N+]([O-])C(Br)(CO)CO`, the result in [5] was inactive.

For `Cc1cc(N=Nc2ccccc2C)ccc1N`, the result in experiment [10] and in experiment [5] was inactive.

As for `Clc1ccc(C(c2ccc(Cl)cc2)C(Cl)Cl)cc1`, the compound was classed as inactive in experiment [1], in experiment [6], in [4], in [10] and in experiment [5].

On to `Clc1ccc(C(c2ccc(Cl)cc2)C(Cl)(Cl)Cl)cc1`, for which the compound was called inactive in [1], in [6], in experiment [7], in experiment [9], in experiment [3] and in [4]. The result in experiment [5] was inactive.

Take `Oc1ccc2ccc3cccc4ccc1c2c34`: the compound was called inactive in experiment [1], in experiment [2], in [6], in experiment [7], in experiment [3] and in [10]. For the same compound, the outcome in experiment [5] was inactive. Besides, the AC50 was 151 µM (active) in [8] and 22.7 µM (active) in experiment [3].

Consider `Nc1ccc(Cl)cc1N`, for which the AC50 in experiment [10] is 50 µM (active). Further, the outcome in experiment [5] was inactive.

With `CC(C)(O)c1cnn2c(-c3ccc(F)c(-c4c(F)cccc4C#N)c3)cnc2n1`, the result in experiment [10] and in experiment [5] was inactive.

Take `CCCCC(CC)COC(=O)c1ccc(C(=O)OCC(CC)CCCC)c(C(=O)OCC(CC)CCCC)c1` (stereo not drawn): the outcome in [2], in [7], in experiment [8], in [9], in [3] and in experiment [4] was inactive.

On to `C[C@]12C=CC3=C4CCC(=O)C=C4CC[C@H]3[C@@H]1CC[C@@H]2O`, for which the call in experiment [6] was inactive. For the same compound, in experiment [4], the AC50 was 0.0256 µM (active).

As for `CCCCCCCCn1sccc1=O`, the outcome in experiment [10] and in [5] was inactive.

As for `O=[N+]([O-])c1ccc(Oc2ccc(Cl)cc2Cl)cc1`, the outcome in experiment [1], in experiment [2], in [6], in [7], in experiment [8] and in [9] was inactive. The result in [3], in experiment [4], in experiment [10] and in experiment [5] was inactive.
